Pf growth 96h: inhibits malaria parasite growth, 96 h. P. falciparum luciferase reporter growth, 96 h. Potency, µM (top dose mostly 28.7 µM), inactives show at the top dose activity change, negative = inhibition, usual class: inhibitors. 320,000 tested, 6.9% active; also: potency is read from the fitted curve at half-maximal effect; % is scaled to controls: 0 for no effect and ±100 for the full control effect
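Infected RBCs, 2% Hct / 0.05% parasitemia final; luciferase-reporter P. falciparum; cpd 96 h, 37 C, 5% CO2; luciferase detection reagent; luminescence.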
Pf growth 48h: P. falciparum growth inhibition at 48 hours (one generation); P. falciparum luciferase growth in erythrocytes, 48 h; Potency, µM (highest dose often 28.7 µM), for the others: at the top dose activity change, negative = inhibition, hits mostly inhibitors; 310,000 tested, 5.9% active; also: potency is read from the fitted curve at half-maximal effect; % is scaled to controls: 0 for no effect and ±100 for the full control effect
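Compounds are pin-transferred into medium, infected erythrocytes (2% hematocrit, 0.1% parasitemia final) are added, and plates sit one parasite generation at 37 C in 5% CO2. Detection reagent is then added and luminescence measured.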
HCMV inh: inhibitors of human cytomegalovirus; AID 1259415; 410,000 tested, 4.5% active; HFF cells, HCMV-luciferase reporter, 72 h; active compounds read low; activity change, negative = inhibition, % at 57.5 µM; in the data active = activity change below about -60%; inconclusive = no clear call, values can overlap the other calls; inactive = above about -39%; also: % is scaled to controls: 0 for no effect and ±100 for the full control effect
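Screen run at 2 compound doses on HFFs infected with reporter HCMV, MOI 1 PFU/cell. Luciferase activity from cell lysates at 72 h post infection gave inhibition relative to buffer-only and Salinomycin wells.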
Shiga inhibitor: inhibitors of Shiga toxin in Vero cells; AID 2315; 290,000 tested, 9.2% active; inhibition, % at 38.7 µM; Vero cells, Shiga toxin protein synthesis inhibition reporter; in the data active = inhibition mostly above about 28%, no sharp cut-off; inactive = mostly below about 43%; also: 0% is about no effect
Cycloheximide cs: affects cycloheximide protein synthesis inhibition readout, counter-screen. max response, %. 300,000 tested, 12% active. cell reporter, cycloheximide protein synthesis inhibition counterscreen; in the data active = max response mostly above about 13%, no sharp cut-off; inactive = mostly below about 14%; also: read at 38.3 µM for the half of the compounds with a filed dose; 0% is about no effect
* marks the source's active call; other numbers are inactive results; u = inconclusive; x = no result given; + = active, no number; [ ] = another dose, or the depositor's remark. Only some compounds are listed: those with a hit (about 20% of all), similar ones and a draw of the others. Unless noted, calls follow the shape of the dose curve; as a rule, active = well fitted inhibition curve with a large enough effect; inconclusive = small, poorly fitted or top-dose-only effect, or another doubt; inactive = no such curve, though single readings can be large or run the other way.

SMILES | Pf growth 96h | Pf growth 48h | HCMV inh | Shiga inhibitor | Cycloheximide cs
CCn1nccc1C(=O)Nc1ccc(C)c(C)c1 | u | 62.8% | x | 62.4* | 34.0*
O=S(=O)(c1ccccc1)[C@@]1(c2ccccc2)C[C@@H]2ON=C(c3cccc(-c4ccccc4)c3)[C@@H]2C1 | u | 7.38µM* | 7.9 | x | x
COc1ccc(NS(=O)(=O)c2cccc(C(=O)NNC(=O)c3ccc(C)o3)c2)cc1 | -17.0% | -18.1% | -32.1 | x | x
COc1ccc(/C=C2/SC(=S)N(Cc3ccccc3)C2=O)cc1O | u | 8.28µM* | u | 120.1* | 12.7
CN(C)c1ccc(NC(=O)c2ccc3c(c2)nnn3C)cc1 | 14.7% | 35.6% | 18.9 | 46.1* | 18.0*
O=C(c1ccc(F)cc1)C(CN1CCOCC1)c1ccccc1 (centres undefined) | u | u | -76.6* | -23.7 | -6.3
O=C(Nc1ccc(S(=O)(=O)N2CCCC2)cc1)c1cccs1 | u | u | u | 7.6 | 8.1
CCOc1ccccc1NC(=O)C1CCCN1S(=O)(=O)c1ccccc1C(F)(F)F (centres undefined) | u | 8.28µM* | -12.2 | x | x
COC(=O)COC(=O)CC(CC(N)=O)c1ccccc1 (centres undefined) | 9.28µM* | -0.5% | 17.9 | 14.9 | -0.7
Cc1ccc(S(=O)(=O)NCC2CCCO2)cc1 (centres undefined) | 307.1% | 0.0% | 18.3 | -5.4 | -2.3
Cc1ccc(NC(=O)c2ccco2)cc1C | 13.1% | 226.4% | 213.2 | 83.9* | 37.1*
COc1ccccc1NS(=O)(=O)c1ccc(N2CCOCC2)c(N)c1 | x | x | -2.9 | x | x
Cc1cccc(/C=N/c2sc3c(c2C(=O)OC(C)(C)C)CCN(C)C3)c1O | 1.85µM* | u | 35.4 | -9.9 | -2.9
COc1ccc(/C=N/NC(=O)c2ccc(CSc3nc(C)cc(C)n3)cc2)c(OC)c1OC | u | -3.7% | u | 11.9 | -1.2
O=C(CSc1nc2ccccc2c(=O)n1Cc1ccco1)Nc1cccc(O)c1 | 13.1µM* | 10.8% | 12.5 | 42.7 | 19.0*
COc1ccccc1N1CCN(/N=C/c2cc(OC)c(OC(C)=O)c(OC)c2)CC1 | u | -24.6% | 0.7 | x | -3.5
O=C(Nc1nc2ccccc2n1CCN1CCOCC1)c1ccc(COc2ccccc2Br)o1 | -12.6%[5.75 µM] | u | u | -4.8 | 1.0
CN(C)/N=C/C=C1\CCC/C(=C\c2ccc(F)c(F)c2)C1=O | u | u | u | + | 86.6*
CCc1cccc(C)c1NC(=O)Cn1nnc(-c2nc(-c3ccccc3F)no2)c1N | x | x | -7.3 | x | x
CNc1nnc(-c2cccc(N(C)C)c2)s1 | 2.7% | 148.1% | 40.7 | 121.6* | 45.5*
CN(C)c1ccc(NC(=O)Nc2ccc3c(c2)nnn3C)cc1 | -0.7% | 15.1% | 36.2 | x | 31.6*
CC(Oc1ccc(Br)cc1)C(=O)NCc1ccccn1 (centres undefined) | -23.9% | 7.0% | -31.2 | 2.4 | 2.2
Cc1cccc(C(=O)Nc2ccccc2NC(=O)c2cccc(C)c2)c1 | 75.3% | 2.6%[0.00184 µM] | -61.5* | 1.9 | -0.2
CC1CCC/C(=C\Nc2ccc3c(c2)OCO3)C1=O (centres undefined) | 35.9% | x | 102.5 | 51.2* | 32.7*
Cc1ccc(C2CC(c3cccs3)=NN2C(=O)CSC2=NCCS2)cc1 (centres undefined) | 11.7µM* | 10.4µM* | 1.6 | -7.4 | -3.0
SMILES | Pf growth 96h | Pf growth 48h | HCMV inh | Shiga inhibitor | Cycloheximide cs
CCOC(=O)c1cc(NC(=O)COC)ccc1O | 3.2% | 49.2% | x | -20.8 | 1.0
CCn1ccc2cc(S(=O)(=O)N3CCCN(C(=O)Nc4ccc(C)cc4Cl)CC3)ccc21 | x | x | -25.6 | x | x
CCOC(=O)c1sc(=NC(=O)c2ccc(S(=O)(=O)N3CC(C)OC(C)C3)cc2)n(C)c1C (centres undefined) | u | u | -23.0 | -23.7 | 0.4
O=S(=O)(c1cccc(-c2n[nH]c(=S)n2-c2ccc(OC(F)(F)F)cc2)c1)N1CCOCC1 | x | x | -18.0 | x | x
C/C1=C\CC(C)(C)/C=C/C(=O)[C@@H](C)CCC[C@H](C)CC(=O)C1 | x | x | -0.9 | x | x
C=CCn1c(=NC(=O)c2ccco2)sc2cc(C(=O)OC)ccc21 | 6.0% | 2.3% | -18.7 | -6.9 | 13.2
CC(NC(=S)Nc1c(Br)cccc1OC(F)F)C(C)(C)C (centres undefined) | u | u | -33.4 | -7.6 | -0.4
